Assay outcomes: PubChem, Broad Institute
Rows were chosen to be rich in hits. Some 3.4% of all compounds tested hit in one or more screens of this group.
PGC1a acetyl inh = PGC1a acetylation modulation, inhibitor mode | U2OS PGC1a acetylation, AlphaScreen anti-acetyl-lysine; with virally co-expressed GCN5 acetyltransferase | AID 651687 | actives 0.17% (n = 350,000) | inhibition, % at 15.6 µM;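 active = every replicate shows inhibition of at least 40%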;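 note: 0% = neutral control wells and 100% = positive control wells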
Ecoli rRNA inh = selective bacterial rRNA inhibition in E. coli. GFP signal change (wild-type ribosome), % (concentration not given with the values). E. coli WT GFP vs humanized-ribosome RFP mutants, fluorescence, 24 h; active compounds read low; DMSO median 0, no signal -100. AID 720706. actives 1.6% (n = 350,000);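 active = significant combined selectivity score with lowered wild-type GFP, culture density cut under 30%, mutant RFP and density less affected; inactive = any of these conditions unmet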
LGR2 inh = Drosophila LGR2 receptor signaling inhibition; HEK293 LGR2, CRE-luciferase, bursicon-stimulated, 4 h; inhibition, % at 9.99 µM; actives 0.35% (n = 380,000);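 active = drop in luminescence signal, shown as inhibition above about 50% in the replicate tests, limit read from the data, passing the limit was not always enough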;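 note: agonist challenge used bursicon conditioned medium at about half maximal strength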
EWS-Fli inh = EWS/Fli transcriptional activity inhibition. A673 NR0B1-luciferase reporter, viability-normalised. inhibition, % at 12.6 µM. actives 0.67% (n = 350,000);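 active = mean inhibition of at least 50% after viability correction, with every replicate also passing that limit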;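 note: firefly luciferase signal divided by Alamar Blue viability fluorescence both relative to DMSO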
PAX8 inh HTS = PAX8 transcriptional activity inhibition. RMG-I TPO-luciferase reporter, SteadyGlo, 24 h. inhibition, % at 12.6 µM. actives 1.2% (n = 360,000);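 active = mean replicate inhibition at least 60% with every replicate also reaching 60%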;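 note: luciferase light reporting Pax8 driven TPO promoter activity; plate controls were median of neutral control wells for no effect and mitoxantrone controls for full effect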
SIRT5 inh = blocks human SIRT5 desuccinylation of peptide. inhibition, % at 15 µM. Purified SirT5, succinyl-peptide AMC, trypsin-coupled fluorescence. actives 1.1% (n = 330,000). Q9NXA8. AID 652115; in the data active = inhibition above about 15%
Target sequence (Q9NXA8 whole entry, looked up): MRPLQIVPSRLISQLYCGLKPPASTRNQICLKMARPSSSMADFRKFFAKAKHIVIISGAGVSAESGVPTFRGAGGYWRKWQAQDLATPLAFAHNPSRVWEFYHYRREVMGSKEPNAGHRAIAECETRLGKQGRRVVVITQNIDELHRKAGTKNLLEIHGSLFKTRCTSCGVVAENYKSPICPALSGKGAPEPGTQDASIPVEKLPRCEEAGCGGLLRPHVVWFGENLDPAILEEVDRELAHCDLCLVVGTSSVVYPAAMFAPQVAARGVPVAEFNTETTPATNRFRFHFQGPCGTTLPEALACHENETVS
Active calls of the source: *; · = no result shown; ! = a repeat was not active.

SMILES | PGC1a acetyl inh | Ecoli rRNA inh | LGR2 inh | EWS-Fli inh | PAX8 inh HTS | SIRT5 inh
CNC(=S)NNC(=O)CSCc1c(Cl)cccc1Cl | -6 | -21* | -12 | -2 | -2 | -4
C[C@H](CO)N1C[C@H](C)[C@H](CN(C)Cc2ccccc2C(F)(F)F)OCc2ccccc2-c2ccccc2C1=O | -4 | 1 | 7 | 10 | 6 | 12
COc1ccc(-c2cnc3c(c2)C(=O)N([C@@H](C)CO)C[C@H](C)[C@@H](CN(C)Cc2cccnc2)O3)cc1 | 4 | -2 | -13 | -6 | · | 4
C[C@H]1CN([C@@H](C)CO)C(=O)c2cccc(NC(=O)C3CC3)c2O[C@@H]1CN(C)CC1CC1 | -1 | -5 | 1 | -2 | -8 | -4
O=S(=O)(c1ccc(F)cc1)N1CCCCN2[C@H](C1)[C@@H](c1ccc(-c3ccccc3F)cc1)[C@@H]2CO | -1 | · | · | 9 | 0 | 14
Cc1cc(Br)ccc1OCCn1ccnc1 | · | -30 | -12 | 8 | 73* | ·
O=C(Nc1cccc(Cl)c1)N1C[C@@H]2[C@H](c3ccccc31)[C@H](CO)N2C(=O)c1cccnc1 | -2 | -20* | 1 | -10 | 10 | ·
Cc1ccccc1-c1ccc2c(c1)O[C@H](CN(C)C(=O)Nc1ccc(C(F)(F)F)cc1)[C@H](C)CN([C@@H](C)CO)S2(=O)=O | 0 | 5 | 0 | 8 | 77* | 6
C[C@@H]1CN([C@@H](C)CO)C(=O)Cc2cc(NC(=O)Cc3ccccc3)ccc2O[C@@H]1CN(C)Cc1ccc(C(F)(F)F)cc1 | -1 | 0 | -7 | · | 27 | 5
COc1cc(C=C2CN(C)C(=O)C2=O)ccc1O | -3 | -6 | 4 | 9 | -11 | ·
COc1cc(/C=C/C(=O)c2ccc3c(c2)OCCO3)cc(OC)c1OC | · | -8 | 19 | 0 | -2 | 1
C[C@H]1CN([C@@H](C)CO)C(=O)c2cc(NC(=O)C3CCCCC3)ccc2O[C@@H]1CN(C)CC1CC1 | -7 | 4 | 8 | -3 | · | 22*
COC(=O)c1c(-c2ccc(OC)cc2)sc2cc(OC)c(OC)cc12 | · | -24* | -11 | -4 | -6 | -5
CC(SCc1ccccc1)C(=O)Nc1ccccc1-c1ccccc1 (stereo not drawn) | · | -26 | 3 | 75* | 9 | -2
C[C@@H]1CN([C@H](C)CO)C(=O)c2cc(NC(=O)Cc3ccccc3)ccc2O[C@@H](C)CCCCO[C@H]1CN(C)C(=O)NC1CCCCC1 | -6 | 1 | 12 | 6 | · | 2
CCCC(=NCCc1c(C)[nH]c2ccccc12)C1=C(O)CC(c2ccccc2)CC1=O (stereo not drawn) | · | · | -23 | · | · | ·
Cc1ccc2nc(NC(=O)CCCc3nc4ccccc4s3)sc2c1 | 11 | · | -5 | · | · | ·
COc1ccc(S(=O)(=O)Nc2ccc3c(c2)C(=O)N([C@@H](C)CO)C[C@H](C)[C@H](CN(C)Cc2ccc(Oc4ccccc4)cc2)O3)cc1 | 4 | 5 | -2 | 6 | 46 | 38*
CC(C)(C)OC(=O)NOCC(=O)N(CC(=O)c1ccccc1)Cc1ccccc1 | -9 | -15 | 4 | -1 | -5 | 27*
CCOc1ccc(-n2c(=S)sc3c(=O)[nH]c(SCC(=O)N4CCC(C)CC4)nc32)cc1 | 6 | -25* | -3 | · | · | ·
COc1ccc2nc(C)cc(N/N=C/c3ccc(F)cc3)c2c1 | 94* | -52 | 69* | 71* | 33 | 3
CCc1ccc(S(=O)(=O)/N=C2\C=C(Nc3ccc(C(=O)O)cc3)C(=O)c3ccccc32)cc1 | · | 7 | 103* | 19 | 93* | 2
C[C@@H]1CN([C@@H](C)CO)C(=O)c2cc(NC(=O)CCC(F)(F)F)ccc2O[C@@H](C)CCCCO[C@@H]1CN(C)C(=O)Nc1ccc2c(c1)OCO2 | 7 | -1 | -4 | -4 | · | -5
COC(=O)c1ccc(CNC(=O)/C=C/[C@H]2O[C@@H](n3cc(C)c(=O)[nH]c3=O)C[C@@H]2O)cc1 | 7 | · | · | 0 | -4 | 21*
C[C@H](CO)N1C[C@H](C)[C@H](CN(C)Cc2cccc(C(F)(F)F)c2)Oc2ncc(C#Cc3ccc(F)cc3)cc2C1=O | -2 | 0 | 37 | 26 | 2 | 2
